Assay [1] deals with Neuro-2a. The assay is described as follows: neurite formation score, plate-normalized to DMSO control mean 5.04 (score (0-8 scale)); higher = more or longer neurites. The following applies: 1 µM. The method, then:
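Neuro-2a mouse neuroblastoma cells in PLL-coated 96-well plates were pre-treated for 1 h in DMEM(+) with each kinase inhibitor at 1 µM, then switched to serum-free DMEM(-) with inhibitor to induce neurite outgrowth and fixed about 2-3 h later. Three blinded observers scored neurite formation from 0 (no neurites) to 8 (long neurites on almost all cells).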

For assay [2], the system named is Neuro-2a. Described as above. The following applies: 0.1 µM. As to the method:
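Neuro-2a mouse neuroblastoma cells in PLL-coated 96-well plates were pre-treated for 1 h in DMEM(+) with each kinase inhibitor at 0.1 µM, then switched to serum-free DMEM(-) with inhibitor to induce neurite outgrowth and fixed about 2-3 h later. Three blinded observers scored neurite formation from 0 (no neurites) to 8 (long neurites on almost all cells).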

Counter-ions that a name gives are not always drawn.

Turning to `Cn1cc(-c2ccc3c(c2)CCN3C(=O)Cc2cccc(C(F)(F)F)c2)c2c(N)ncnc21`, the neurite formation score in the assay with Neuro-2a [1] turned out to be 4.36; with Neuro-2a [2], 5.25.

In the case of `Cc1ccc(S(=O)(=O)Nc2nc3ccccc3nc2Nc2ccc3nsnc3c2)cc1`, the neurite formation score with Neuro-2a [1] amounted to 4.14; with Neuro-2a [2], 4.09.

Consider `O=C(Nc1cccc(Cl)c1)Nc1ncc(CCNc2ncnc3ccsc23)s1` [SNS-314 Mesylate], for which the neurite formation score in the assay with Neuro-2a [1] stood at 4.69; in the assay with Neuro-2a [2], 4.58.

With `COc1cc2nccc(Oc3ccc(NC(=O)Nc4cc(C)on4)c(Cl)c3)c2cc1OC` [Tivozanib (AV-951)], the neurite formation score in the assay with Neuro-2a [1] amounted to 4.24; with Neuro-2a [2] it was 4.71.

`Cc1nc2c(-c3cnc(N)nc3)nc(N3CCOCC3)nc2n1C(C)C`: the neurite formation score in the assay with Neuro-2a [1] amounted to 4.02; in the assay on Neuro-2a [2], 4.25.

On to `Cn1cc(C2=C(c3ccc(Cl)cc3Cl)C(=O)NC2=O)c2ccccc21`, for which the neurite formation score in the assay with Neuro-2a [1] amounted to 4.14; with Neuro-2a [2] it was 4.76.

For `CCN1CCN(Cc2ccc(NC(=O)Nc3ccc(Oc4cc(NC)ncn4)cc3)cc2C(F)(F)F)CC1`, the values for the neurite formation score in the assay on Neuro-2a [1] and in the assay on Neuro-2a [2] were 4.57 and 2.04, respectively.

For `C[C@@]1(C(=O)Nc2ccc(F)nc2)CCCN1c1nc(Nc2cc(C3CC3)n[nH]2)c2cccn2n1`, the results for the neurite formation score with Neuro-2a [1] and in the assay with Neuro-2a [2] were 4.57 and 4.38, respectively.

As for `O=C(Nc1ccc(OC(F)(F)F)cc1)c1sccc1NCc1ccnc2ccccc12`, the neurite formation score in the assay on Neuro-2a [1] was determined as 3.91; in the assay on Neuro-2a [2], 3.38.

In the case of `CCc1ccc(/C=C2/SC(=S)NC2=O)cc1`, the neurite formation score in the assay on Neuro-2a [1] is 5.57; in the assay with Neuro-2a [2], 5.04.

Turning to `CS(=O)(=O)N1CCC(NC(=O)c2[nH]ncc2NC(=O)c2c(Cl)cccc2Cl)CC1`, the neurite formation score with Neuro-2a [1] turned out to be 4.47; in the assay with Neuro-2a [2], 5.09.

For the compound `O=C(c1ccc(Nc2nccc(-c3cc4ccccc4s3)n2)cc1)N1CCC(N2CCCC2)CC1` [IKK-16 (IKK Inhibitor VII)], the neurite formation score with Neuro-2a [1] stood at 4.54; with Neuro-2a [2] it was 3.75.

In the case of `O=C(c1cccc(Cl)c1F)N1CCN(Cc2cccc(Nc3nccs3)n2)CC1`, the neurite formation score in the assay on Neuro-2a [1] amounted to 4.14; with Neuro-2a [2], 1.42.

Consider `Cc1ccc(Nc2nccc(N(C)c3ccc4c(C)n(C)nc4c3)n2)cc1S(N)(=O)=O` [Pazopanib Hydrochloride], for which the neurite formation score with Neuro-2a [1] worked out at 3.57; with Neuro-2a [2], 4.88.

On to `CCN(CC)CCCCNc1ncc2cc(-c3cc(OC)cc(OC)c3)c(NC(=O)NC(C)(C)C)nc2n1`, for which the results for the neurite formation score in the assay on Neuro-2a [1] and in the assay with Neuro-2a [2] were 4.24 and 5.21, respectively.

For `CNC(=O)c1ccccc1Sc1ccc2c(/C=C/c3ccccn3)n[nH]c2c1`, the results for the neurite formation score with Neuro-2a [1] and in the assay with Neuro-2a [2] were 3.57 and 4.54, respectively.

For `COc1cc2ncnc(Nc3ccc(O)c(Br)c3)c2cc1OC`, the figures for the neurite formation score with Neuro-2a [1] and in the assay on Neuro-2a [2] were 4.47 and 5.09, respectively.

Turning to `Cc1ccc(NC(=O)c2ccc(CN3CCN(C)CC3)cc2)cc1Nc1nccc(-c2cccnc2)n1` [Imatinib (STI571)], the neurite formation score was determined as 4.54 with Neuro-2a [1] and 1.42 in the assay with Neuro-2a [2].

Take `COc1cc2/c(=N/c3ccc(Br)cc3F)nc[nH]c2cc1OCC1CCN(C)CC1` [Vandetanib (ZD6474)]: the figures for the neurite formation score in the assay on Neuro-2a [1] and in the assay with Neuro-2a [2] were 4.8 and 5.09, respectively.

As to `COc1ccc(-c2ccc3c(N4CCOC[C@@H]4C)nc(N4CCOC[C@@H]4C)nc3n2)cc1CO`, the neurite formation score was 4.57 in the assay on Neuro-2a [1] and 3.21 with Neuro-2a [2].

Take `CCCNC(=O)Nc1ccc(Oc2ncnc3cc(OC)c(OC)cc23)cc1Cl`: the results for the neurite formation score in the assay with Neuro-2a [1] and in the assay on Neuro-2a [2] were 5.57 and 5.54, respectively.

In the case of `Cn1cc(-c2[nH]c3cc(NC(=O)[C@H](N)C4CCCCC4)cc4c3c2C=NNC4=O)cn1`, the neurite formation score with Neuro-2a [1] was 3.63; with Neuro-2a [2], 4.25.

Consider `c1cncc(CN2CCC(n3ncc4c(N5CCOCC5)nc(-c5ccc6[nH]ccc6c5)nc43)CC2)c1`, for which the neurite formation score in the assay on Neuro-2a [1] was found to be 1.54; in the assay on Neuro-2a [2], 0.751.

On to `C#Cc1cccc(Nc2ncnc3cc(OC)c(OCCCCCCC(=O)NO)cc23)c1`, for which the neurite formation score in the assay on Neuro-2a [1] turned out to be 4.36; in the assay on Neuro-2a [2], 4.25.

`CCc1cnn2c(NCc3ccc[n+]([O-])c3)cc(N3CCCC[C@H]3CCO)nc12`: the results for the neurite formation score in the assay with Neuro-2a [1] and in the assay with Neuro-2a [2] were 3.14 and 3.42, respectively.

On to `COc1cc2ncnc(Nc3ccc(F)c(Cl)c3)c2cc1NC(=O)/C=C/CN1CCCCC1`, for which the neurite formation score in the assay with Neuro-2a [1] came out at 4.9; in the assay on Neuro-2a [2] it was 4.88.

For `CCc1cccc(CC)c1NC(=O)N1Cc2[nH]nc(NC(=O)c3ccc(N4CCN(C)CC4)cc3)c2C1`, the neurite formation score in the assay on Neuro-2a [1] came out at 4.8; in the assay with Neuro-2a [2], 5.09.

For `O=c1ncn2nc(Sc3ccc(F)cc3F)ccc2c1-c1c(Cl)cccc1Cl`, the neurite formation score was 4.29 in the assay with Neuro-2a [1] and 4.92 with Neuro-2a [2].

Take `CN1CCN(c2ccc3nc(-c4c(N)c5c(F)cccc5[nH]c4=O)[nH]c3c2)CC1` [Dovitinib Dilactic acid]: the neurite formation score with Neuro-2a [1] was 4.96; in the assay on Neuro-2a [2], 4.92.

As to `CCCCCCCCCCCCCC(=O)OC[C@H](CO)OC(=O)CCCCCCCCCCCCC` [1,2-Dimyristoyl-sn-glycerol], the results for the neurite formation score with Neuro-2a [1] and in the assay on Neuro-2a [2] were 4.88 and 5.08, respectively.

Regarding `C[C@H](Nc1ncnc2nc[nH]c12)c1cc2cccc(Cl)c2c(=O)n1-c1ccccc1`, the neurite formation score came to 2.91 with Neuro-2a [1] and 5.04 in the assay on Neuro-2a [2].

`N#C/C(=C(/N)Sc1ccc(N)cc1)c1ccccc1C(F)(F)F`: the neurite formation score was found to be 3.91 with Neuro-2a [1] and 4.71 in the assay with Neuro-2a [2].

In the case of `Cc1ccccc1-n1c(Cn2nc(-c3cccc(O)c3)c3c(N)ncnc32)nc2cccc(C)c2c1=O`, the neurite formation score in the assay with Neuro-2a [1] was 4.88; with Neuro-2a [2], 4.75.

As for `O=C(Nc1ccc(-c2ccnc(Nc3ccc(N4CCOCC4)cc3)n2)cc1)C1CCCN1` (stereo unspecified), the figures for the neurite formation score in the assay with Neuro-2a [1] and in the assay on Neuro-2a [2] were 4.02 and 4.92, respectively.

Consider `Cc1cc(Nc2cc(N3CCN(C)CC3)nc(Sc3ccc(NC(=O)C4CC4)cc3)n2)n[nH]1` [VX-680 (MK-0457,Tozasertib)], for which the neurite formation score with Neuro-2a [1] is 5.02; in the assay on Neuro-2a [2], 3.58.

With `COc1ccccc1-c1cc(Nc2cccc(CS(N)(=O)=O)c2)ncn1`, the neurite formation score with Neuro-2a [1] was determined as 4.54; in the assay on Neuro-2a [2], 4.42.

`N=C(N)NC(=N)NCCc1ccccc1` [Phenformin HCl]: the neurite formation score in the assay with Neuro-2a [1] came out at 4.8; in the assay on Neuro-2a [2], 4.76.

Consider `C[C@@H]1COCCN1c1cc(C2(S(C)(=O)=O)CC2)nc(-c2cccc3[nH]ccc23)n1`, for which the neurite formation score came to 4.57 in the assay on Neuro-2a [1] and 4.71 in the assay on Neuro-2a [2].

(Values after the supplement of paper PMC8047044.)
